High-throughput results deposited in PubChem by several laboratories.
Most compounds without a hit are left out; they make up all but 2.5% or so of the library.
G6PDH counter: L. mesenteroides G6PDH inhibitors, counter-screen for G6PDH-coupled screening assays, biochemical, Leuconostoc mesenteroides enzyme. glucose-6-phosphate dehydrogenase [Leuconostoc mesenteroides]. Purified L. mesenteroides G6PDH, diaphorase/resazurin coupled fluorescence, 45 min. inhibition, % at 5 µM. 0.12% of 200,000 active; in the data active = inhibition above about 50%
PfM18AAP inh: PfM18AAP inhibitors, malaria aminopeptidase, primary screen, biochemical, QFRET, recombinant enzyme; M18 aspartyl aminopeptidase (Plasmodium falciparum 3D7); H-Glu-NHMec fluorogenic cleavage; inhibition, % at 7.35 µM; 1.2% of 290,000 active;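 active = inhibition above the campaign mean inhibition over all tested compounds plus 3 SD, cut at about 28% in these data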
PHOSPHO1 inh: PubChem AID 1565. 1.1% of 290,000 active. recombinant PHOSPHO1, absorbance phosphatase assay. inhibition, % at 13.3 µM. Phosphoethanolamine/phosphocholine phosphatase (Homo sapiens), Q8TCT1; in the data active = inhibition above about 60%
p97 inhibitor: inhibitors of human p97 ATPase, primary screen, biochemical; inhibition, % at 8 µM; recombinant p97 ATPase, Kinase-Glo ATP luminescence, 3 h; 0.42% of 220,000 active; in the data active = inhibition above about 15%
Target sequence (P55072 whole entry, looked up): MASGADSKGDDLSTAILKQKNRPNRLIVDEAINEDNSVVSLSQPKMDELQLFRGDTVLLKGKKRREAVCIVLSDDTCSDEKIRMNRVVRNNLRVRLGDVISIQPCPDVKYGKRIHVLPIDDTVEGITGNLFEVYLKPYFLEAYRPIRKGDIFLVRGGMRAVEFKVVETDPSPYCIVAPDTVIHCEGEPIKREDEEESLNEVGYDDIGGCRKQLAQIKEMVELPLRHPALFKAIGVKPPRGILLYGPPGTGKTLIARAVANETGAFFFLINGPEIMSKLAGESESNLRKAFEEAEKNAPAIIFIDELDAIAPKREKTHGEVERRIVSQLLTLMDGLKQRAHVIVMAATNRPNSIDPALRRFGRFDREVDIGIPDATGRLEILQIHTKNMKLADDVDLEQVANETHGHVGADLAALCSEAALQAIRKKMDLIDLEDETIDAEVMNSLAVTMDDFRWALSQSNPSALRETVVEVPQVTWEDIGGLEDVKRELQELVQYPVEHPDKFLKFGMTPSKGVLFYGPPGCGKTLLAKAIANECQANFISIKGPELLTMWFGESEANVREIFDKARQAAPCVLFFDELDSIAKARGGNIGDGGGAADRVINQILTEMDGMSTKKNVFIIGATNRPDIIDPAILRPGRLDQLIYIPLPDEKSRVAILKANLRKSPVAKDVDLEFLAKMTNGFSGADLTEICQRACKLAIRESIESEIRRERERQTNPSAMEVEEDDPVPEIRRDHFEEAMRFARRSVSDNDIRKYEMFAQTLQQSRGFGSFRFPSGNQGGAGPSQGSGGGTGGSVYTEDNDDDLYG
SUMO HTRF inh: inhibitors of in vitro SUMOylation cascade, primary screen, biochemical, HTRF, uHTS | HTRF SUMOylation assay, SAE1/SAE2 + UBC9 | inhibition, % at 35 µM | 0.36% of 290,000 active | AID 2006, 2009; in the data active = inhibition above about 50%, passing the limit was not always enough; inconclusive = no clear call, values can overlap the other calls
HDAC3 inhib: HDAC3 deacetylase inhibitors, primary screen, biochemical, fluorescence, cell-free homogeneous; Histone deacetylase 3 (Homo sapiens), O15379; recombinant HDAC3, fluorogenic peptide/trypsin coupled; inhibition, % at 8.3 µM; 0.15% of 320,000 active; AID 2718, 2010; in the data active = inhibition above about 26%, passing the limit was not always enough; inconclusive = no clear call, values can overlap the other calls
Of the large screens only hits and unclear results are named; the others gave an inactive call.

O=C(CC1Sc2ncnn2C1=O)Nc1ccc(Cl)cc1 (centres undefined)	PfM18AAP inh 30
COc1cc(NC(=S)N2CCN(S(=O)(=O)c3ccccc3)CC2)cc(OC)c1	none (no result: G6PDH counter, p97 inhibitor)
CS(=O)(=O)c1ccccc1C(=O)N1CCN(Cc2ccccc2)CC1	PHOSPHO1 inh 73
OCCN(Cc1ccccc1)Cc1cccc(F)c1	none
O=C(CC1SC(=O)N(c2ccccc2)C1=O)Nc1ccc(Br)cc1 (centres undefined)	HDAC3 inhib 50 (no result: G6PDH counter)
Cn1c2ccccc2c2cnn(CC(=O)Nc3ccc(Cl)cc3)c(=O)c21	SUMO HTRF inh 52 (no result: G6PDH counter)
CC(C)C[C@H](NC(=O)c1nc[nH]c1C(=O)N[C@@H](CC(C)C)C(=O)OC(C)(C)C)C(=O)OC(C)(C)C	none (no result: G6PDH counter, PfM18AAP inh, p97 inhibitor)
CC(Cc1ccc(Cl)cc1)N1CCC(n2nccc2NC(=O)C2CCCC2)CC1 (centres undefined)	none (no result: G6PDH counter, p97 inhibitor)
CC1CN(C(=O)C2CCCCC2)C(C)CN1C(=O)C1CCCCC1 (centres undefined)	none
CCOC(=O)c1c(-c2ccccc2)oc2ccc(OC(C)C(=O)O)cc12 (centres undefined)	SUMO HTRF inh 55 (no result: G6PDH counter, HDAC3 inhib)
N#CCCn1c(SCC(=O)N2CCN(S(=O)(=O)c3ccccc3)CC2)nc2ccccc21	PHOSPHO1 inh 86
N#CCCN(C(=O)c1ccc2c(=O)n3c(nc2c1)CCCCC3)c1ccccc1	PHOSPHO1 inh 64 (no result: G6PDH counter, p97 inhibitor, SUMO HTRF inh)
O=C(CSc1nnc(NC(=O)C2CCC2)s1)Nc1ccccc1Br	HDAC3 inhib inconclusive (no result: G6PDH counter, p97 inhibitor)
Cc1cc(C(=O)CSc2nnc(N)s2)c(C)n1CCc1ccc(F)cc1	none
S=C(Nc1ccc2nc(-c3ccccn3)c(-c3ccccn3)nc2c1)N1CCCCC1	G6PDH counter 50, PHOSPHO1 inh 87, SUMO HTRF inh 69 (no result: HDAC3 inhib)
COCCn1nnnc1CN(Cc1cccnc1)Cc1cc2cc(OC)ccc2[nH]c1=O	PfM18AAP inh 29 (no result: HDAC3 inhib)
CC(=O)N1CC(=O)N=C1SCC(=O)Nc1nc(-c2ccccc2)c(-c2ccccc2)s1	HDAC3 inhib 29
c1cc2c(cc1C1=NNC(=NC3CC3)SC1)OCCO2	PfM18AAP inh 31
CC(=O)c1cn(N2CCCCC2)c(=O)[nH]c1=O	none (no result: G6PDH counter, p97 inhibitor)
CSc1sc2ccccc2[n+]1CCCS(=O)(=O)[O-]	PHOSPHO1 inh 89
Cc1ccc(NC(=O)CSc2ccc(-c3ccccn3)nn2)c(C)c1	none (no result: G6PDH counter, p97 inhibitor)
CCOCc1nnc(NC(=O)C2CC(=O)N(CCc3ccc(F)cc3)C2)s1 (centres undefined)	none (no result: G6PDH counter, p97 inhibitor)
c1ccc(C[n+]2csc3ccccc32)cc1	PfM18AAP inh 30
C[C@H](CO)N1C[C@H](C)[C@@H](CN(C)C(=O)Nc2ccccc2)Oc2ccc(NC(=O)CCC(F)(F)F)cc2C1=O	none (no result: G6PDH counter, PfM18AAP inh, PHOSPHO1 inh, p97 inhibitor, SUMO HTRF inh)
CCCCn1c(N)c(N(CC(C)C)C(=O)c2ccc(S(=O)(=O)N3CCC(C)CC3)cc2)c(=O)[nH]c1=O	none (no result: G6PDH counter, PfM18AAP inh, PHOSPHO1 inh, p97 inhibitor, SUMO HTRF inh)
CCCN(CC(=O)Nc1ccccc1C)C(=O)C1CC(=O)N(Cc2ccccc2)C1 (centres undefined)	none (no result: G6PDH counter, PfM18AAP inh, PHOSPHO1 inh, p97 inhibitor, SUMO HTRF inh)
O=C(c1ccccc1)N1CCN(CC(O)Cn2ccc3ccccc32)CC1 (centres undefined)	PHOSPHO1 inh 65.5 (no result: G6PDH counter)
CCS(=O)(=O)C1=NN2C(=N)/C(=C\c3ccc(SCc4ccco4)o3)C(=O)N=C2S1	SUMO HTRF inh 62.0 (no result: HDAC3 inhib)
Cc1ccc(N=Nc2c(N)[nH]n3c(=O)cc(C)nc23)cc1	PfM18AAP inh 31
O=C(CN1CCN(c2cccc(C(F)(F)F)c2)CC1)N(C1CCCC1)C1CCS(=O)(=O)C1 (centres undefined)	none (no result: G6PDH counter, PfM18AAP inh, PHOSPHO1 inh, p97 inhibitor, SUMO HTRF inh)
COc1cccc(C2=Nc3cccc4cccc(c34)N2)c1	none
O=C1c2ccccc2-c2cccc(C(=O)N3CCN(C(=O)c4ccccc4)CC3)c21	PHOSPHO1 inh 60.0
CC(C)OC(=O)CC(=O)c1sc2nc3c(cc2c1N)CN(C)CC3	PHOSPHO1 inh 82
CN(c1ccccc1)S(=O)(=O)c1ccc(C(=O)NCc2ccccn2)cc1	none
CC1(C(=O)NC(=S)NNC(=O)c2ccncc2)CCCCC1	none
CC1(c2ccc(NC(=O)c3ccccc3F)cc2)CC1(Cl)Cl (centres undefined)	none (no result: G6PDH counter, p97 inhibitor)
CC1C(=O)NN=C1C(=O)N/N=C\c1ccc(O)cc1O (centres undefined)	SUMO HTRF inh 89.1
O=C(c1ccccc1)n1nc(-c2ccccc2)nc1NCc1ccco1	HDAC3 inhib 38.0
S=C(Nc1ccc2nccnc2c1)N1CCOCC1	SUMO HTRF inh 89
CCc1noc(C)c1C(=O)NC1CC(C)(C)Cc2c1cnn2-c1ccccc1 (centres undefined)	none (no result: G6PDH counter, p97 inhibitor)
Cn1c(=O)oc2cc(S(=O)(=O)Nc3ccccc3)ccc21	none
NC(=S)N/N=C/c1ccc2cccc(OCc3ccccc3)c2n1	PfM18AAP inh 44 (no result: G6PDH counter, p97 inhibitor)
CC1(C)Oc2ccc3ccc(=O)oc3c2-c2cnoc21	PHOSPHO1 inh 95
CCOC(=O)Cn1nc(C)n(-c2c(C)cccc2C)c1=O	none
C=CCC1(CC=C)CCCN1C(=O)c1cc(COc2cccc(C(F)(F)F)c2)on1	PHOSPHO1 inh 61 (no result: G6PDH counter, p97 inhibitor)
O=C(NCCN1CCc2ccccc2C1)Nc1ccc([N+](=O)[O-])cc1	SUMO HTRF inh 58
Cc1ccc2c(c1)Sc1c(ccc3ccccc13)N2	PfM18AAP inh 28 (no result: G6PDH counter)
COc1ccccc1C(=O)C1CCCN(Cc2cccc3nccnc23)C1 (centres undefined)	PHOSPHO1 inh 60.1
COC(=O)[C@H](CC(C)C)NS(=O)(=O)N(Cc1ccccc1)[C@@H](CC(C)C)C(=O)OC	HDAC3 inhib 31 (no result: G6PDH counter, PfM18AAP inh, PHOSPHO1 inh, p97 inhibitor, SUMO HTRF inh)
Cc1ccc(-n2c(Cn3ncc4ccccc4c3=O)n[nH]c2=S)cc1	none
O=C1C(C=Nc2ccccc2O)=C(O)c2ccccc21	none
COc1ccc(NC(=O)CN2C(=O)COc3ccc(S(=O)(=O)N4CCCCCC4)cc32)cc1	PHOSPHO1 inh 64 (no result: G6PDH counter, p97 inhibitor)
Cc1cc(C)c2c(CC(=O)NC3CCS(=O)(=O)C3)coc2c1 (centres undefined)	none (no result: G6PDH counter, p97 inhibitor)
CCN(CC(=O)Nc1ccc2c(c1)OCCO2)C(=O)/C=C/c1cccc(C(F)(F)F)c1	none (no result: G6PDH counter, PfM18AAP inh, PHOSPHO1 inh, p97 inhibitor, SUMO HTRF inh)
O=C(Nc1ccccn1)C1CCCN1S(=O)(=O)c1ccc(Cl)cc1 (centres undefined)	none (no result: G6PDH counter, p97 inhibitor)
O=C1NC(=S)S/C1=C/c1ccc(N2CCOCC2)o1	PHOSPHO1 inh 86
C=Cc1ccc(CSc2cc(C)nc3nc(C)nn23)cc1	HDAC3 inhib 31 (no result: G6PDH counter)
COc1ccc(CNC(=O)CCS(=O)(=O)c2cc3c(cc2Cl)NC(=O)CO3)cc1	none (no result: G6PDH counter, p97 inhibitor)
O=P(CCCO)(Cc1ccccc1)Cc1ccccc1	none (no result: G6PDH counter, p97 inhibitor)
CC1CCN(C(=O)CSc2nncn2C)CC1	none
CN(Cc1ccc(Cl)cc1)C(=O)c1ccc2ccccc2n1	none (no result: G6PDH counter, p97 inhibitor)
